FMDV inh = foot and mouth disease virus antiviral activity; 410,000 tested, 1.2% active; Potency, µM (titrated, usually from 57.9 µM), for the others: at the highest dose activity change, negative = inhibition, hits mostly inhibitors; FMDV antiviral cell-based qHTS; calls by dose curve; tested in HEK293T cells; further: read-out not given here; potency means the concentration at half of the fitted maximal effect; nearly all actives have a fitted effect of over 45% in size
HCMV inh = inhibitors of human cytomegalovirus. activity change, negative = inhibition, % at 57.5 µM. 410,000 tested, 4.5% active. HFF cells, HCMV-luciferase reporter, 72 h; hits give low values; in the data active means activity change below about -60%; inconclusive means no clear call, values can overlap the other calls; inactive means above about -39%
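Two compound doses tested in HFFs infected with HCMV-luciferase, MOI 1 PFU/cell, 72 h at 37C. Lysate luminescence read with OneGlo; data normalized against buffer-only and 10uM Salinomycin inhibitor controls.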
VACV Venus inh = vaccinia inhibition (Venus reporter); Vaccinia virus Venus reporter expression, fluorescence; Potency, µM (top dose mostly 36.5 µM), inactives show at the highest dose activity change, negative = inhibition, usual class: inhibitors; 330,000 tested, 0.46% active; calls by dose curve; tested in A549 cells; further: potency means the concentration at half of the fitted maximal effect; nearly all actives have a fitted effect of over 30% in size
HCV inh = HCV inhibition. Huh7.5.1 HCVcc-Cre infection, luciferase reporter, 44 h. Potency, µM (titrated, usually from 41.8 µM), without a hit: at the top dose activity change, negative = inhibition, most hits filed as inhibitors. 340,000 tested, 3.4% active. AID 651820; active means well fitted inhibition curve with a large enough effect; inconclusive means small, poorly fitted or top-dose-only effect, or another doubt; inactive means no such curve, though single readings can be large or run the other way; further: potency means the concentration at half of the fitted maximal effect
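Antiviral activity was scored by luciferase reporter output from cells infected with HCVcc-Cre (~0.5 moi) in presence of compound, 44 h infection period, cells seeded 1,000/well 4 h prior.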
VACV mCherry inh = vaccinia inhibition (mCherry reporter). Potency, µM (top dose mostly 36.5 µM), without a hit: at the top dose activity change, negative = inhibition, most hits filed as inhibitors. 310,000 tested, 0.63% active. AID 720579. Vaccinia virus mCherry reporter infection, fluorescence; calls by dose curve; tested in A549 cells; further: potency means the concentration at half of the fitted maximal effect; nearly all actives have a fitted effect of over 35% in size
* hit, by the source's call; i = inactive; u = inconclusive; x = no result given; [ ] = another dose, or the depositor's remark. Hits are enriched below; roughly 7.3% of the tested compounds scored in any of these assays. On the % scale 0 is the no-effect control and ±100 the full control effect.

SMILES | FMDV inh | HCMV inh | VACV Venus inh | HCV inh | VACV mCherry inh
CCCCN(CC)C(=O)C1CCCN(c2ncnc3c2nc2n3CCCCC2)C1 (configuration not stated) | -30% | -5 | 7% | x | -3%
CCCCN(Cc1ccco1)C(=O)C1CCCN(c2ncnc3c2nc2n3CCCCC2)C1 (configuration not stated) | -25% | -93* | -28% | u | u
Cn1nc(-c2ccc(C(=O)Nc3ccc(F)cc3)cc2)c2ccccc2c1=O | 40µM* | -30 | -5% | u | 0%
O=c1c2sc3nc(N4CCOCC4)c4c(c3c2ncn1-c1ccccc1)CCCC4 | u | -64* | u | 10µM* | u
COc1ccc(COC(=O)Nc2cc3c(C(F)(F)F)nn(C)c3s2)cc1 | u | -22 | -15% | u | i
O=c1[nH]c(=O)n(C2CC(O)C(CO)O2)cc1F (configuration not stated) | 8% | x | u | x | u
CN(C)c1cccc(CNc2nccc3[nH]c(-c4cccc(F)c4)nc23)c1 | x | -16 | x | x | x
O=C(Cc1cccc2ccccc12)NCC(=O)N1CCN(Cc2cccc(C(F)(F)F)c2)CC1 | u | -62* | x | 5.6µM* | x
Brc1ccc(-c2cn3nc4c(nc3n2)CCCC4)cc1 | u | u | -7% | -15% | i
O=C1C(=C(I)I)c2ccccc2-c2ccccc21 | 18µM* | -100* | u | 8.9µM* | u
CC(=O)N1CCN(Cc2nc3cc(NC(=O)c4ccccc4Cl)ccc3n2C)CC1 | -19% | -21 | -6% | -20% | -13%
Cc1c(Cl)cccc1NC(=O)CSc1nc2ncccc2o1 | 6% | 7 | -4% | x | 14%
Cc1ccc(C)c(N2CCN(C(=O)C3CCCN(c4ncnc5c4nc4n5CCCCC4)C3)CC2)c1 (configuration not stated) | u | -69* | x | -16% | x
COc1ccc(C(=O)O/N=C(\N)c2ccccn2)c(OC)c1 | -57% | -75* | -17% | u | -3%
CC(=O)N1CCC[C@H]1C(=O)NCC1Cc2cc(-c3cnccn3)cc(Cl)c2O1 (some centres not stated) | 2% | x | 2% | x | -10%
CCOc1ccc(C(NC(C)=O)c2cc(Cl)c3cccnc3c2O)cc1 (configuration not stated) | x | x | u | x | 5µM*
COCCN(C(=O)Nc1ccc(F)cc1F)c1nc2ccccc2s1 | 26% | 97 | -8% | -2% | -12%
CC(=O)N=c1scc(-c2ccccc2)n1-c1cccc(O)c1 | -11% | -92* | u | u | -23%
C(=Nc1ccc(/C=C/c2ccnc3ccccc23)cc1)c1ccco1 | x | x | -16% | x | -18%
Cc1ccccc1-c1nnc(SCC(=O)N2CCCc3ccccc32)o1 | -10% | -7 | -2% | x | -11%
CCOC(=O)c1cnc(-n2nc(C)cc2C)nc1N(C)C | 0% | 52 | x | 14% | x
COc1ccc2cc3cc(C(=O)NCCc4ccc(OC)c(OC)c4)oc3nc2c1 | 8.9µM* | -30 | u | u | -12%
O=C(OCCN1C(=O)c2cccc3c(N4CCOCC4)ccc(c23)C1=O)c1cccc(Cl)c1 | u | x | -19% | 11µM* | -12%
COc1ccc(N/N=C(/C#N)S(=O)(=O)c2nsc(C)c2C#N)cc1 | 32% | 0 | -12% | 6% | x
COc1ccc(OC)c(-c2cc(Cl)c3c(c2)CC(CNC(=O)C(C)N2CCOCC2)O3)c1 (configuration not stated) | 8% | x | 8% | x | -11%
SMILES | FMDV inh | HCMV inh | VACV Venus inh | HCV inh | VACV mCherry inh
CCC(Sc1ncc(S(=O)(=O)c2ccc(C)cc2)c(=O)[nH]1)C(=O)Nc1cc(C)ccc1C (configuration not stated) | -3% | -10 | 1% | x | 2%
NC(=O)c1cn(C2OC(CO)C(O)C2O)c2ncnc(N)c12 (configuration not stated) | u | -97* | 0.32µM* | u | 0.32µM*
COc1ccc(Cc2noc(CN3CCN(c4ccc(Cl)cn4)CC3)n2)cc1OC | 13µM* | -32 | u | u | -16%
O=C(CCN1C(=O)COc2ccccc21)N1CCN(c2ccccc2)CC1 | -7% | 3 | 5% | 26% | -11%
CN(Cc1ccon1)C(=O)c1cnn(-c2ncc3c(n2)-c2ccccc2CCC3)c1C1CC1 | 20% | x | 0% | x | -14%
COc1ccc(CCNC(=S)N2CCC(C(=O)c3ccc(F)cc3)CC2)cc1OC | u | u | x | 0.5µM* | x
Cc1cccc(NC(=O)CCC(=O)N/N=C/c2ccc(O)cc2O)c1 | -11% | 100 | -9% | u | 6.3µM*
O=S(=O)(NCCc1csc(-c2cccnc2)n1)c1cccc(F)c1 | 4% | -11 | -2% | 4% | -15%
CCO[C@@H]1OC(C(=O)Nc2ccccc2)=C[C@H](c2ccccc2)[C@H]1CCCO | -16% | -61* | -1% | 1% | 25%
O=C(NCc1ccccc1)c1cnc(N2CCCCC2)c2ccccc12 | 19% | 47 | -11% | x | -9%
FC(F)(F)c1cc(-c2ccc3c(c2)OCO3)nc(NCc2ccco2)n1 | -9% | 26 | x | 6.3µM* | x
CCN(CC)CCCn1c2c(c(SCC(=O)Nc3ccc(OC(F)(F)F)cc3)nc1=O)CCC2 | -22% | -10 | u | 10µM* | -19%
O=C(COc1ccccc1F)NNC(=O)Cn1c(=O)cnc2ccccc21 | -1% | 0 | x | u | x
COc1ccc2cc([C@@H](C)C(=O)O)ccc2c1 | 2.2µM* | 51 | -15% | 32% | -13%
CCOc1ccccc1NC(=O)CSc1nc(=O)n(CCN2CCOCC2)c2c1CCCC2 | 1% | -81* | -9% | -11% | -22%
COc1ccc(-n2c(-c3ccc(Br)cc3)c[n+]3c2CCC3)cc1 | u | -92* | -3% | -7% | i
CC(C)C(=O)NC(c1cccs1)c1cc([N+](=O)[O-])c2cccnc2c1O (configuration not stated) | -25% | x | u | u | 11µM*
COc1ccc(-n2c(-c3ccccc3)c[n+]3c2CCC3)cc1 | u | -78* | -27% | 10µM* | -1%
Cc1cc(C)c(-c2n[nH]c3c2C(c2ccccc2F)N(Cc2ccco2)C3=O)c(O)c1 (configuration not stated) | -8% | -73* | -10%[7.34 µM] | x | -13%[7.34 µM]
Cc1ccc(CSc2nc3cccnc3n2Cc2ccc(C(=O)NC3CCCCC3)cc2)cc1 | 23% | 20 | 11µM* | x | u
CCNC(=O)CSc1nnc(-c2cccc(S(=O)(=O)N3CCOCC3)c2)o1 | -6% | 12 | u | 9% | 11µM*
CC[C@]1(O)C[C@@H]2CN(CCc3c([nH]c4ccccc34)[C@](C(=O)OC)(c3cc4c(cc3OC)N(C=O)[C@H]3[C@@](O)(C(=O)OC)[C@H](C(=O)OC)[C@@]5(CC)C=CCN6CC[C@]43[C@H]65)C2)C1 | 4% | x | x | x | x
C=CCN1CC(COc2ccc(OC)cc2)OCCS1(=O)=O (configuration not stated) | x | -8 | x | x | x
CC(C)c1ccc(Cc2cn3cc(-c4cc5ccccc5oc4=O)nc3s2)cc1 | 31% | -78* | u | x | u
Cn1cc(NC(=O)CCl)cn1 | u | -84* | u | u | u
